The campaign covered roughly 5,500 compounds. About 2,000 (36%) were called active. Roughly 18% stayed inconclusive and do not appear here. No stated cut-off is given here; in the data, active means normalized growth mostly below about 0.91 (no sharp cut-off); inconclusive means no clear call, values can overlap the other calls; inactive means mostly above about 0.92. The list shows a part of the results.
Assay: chemical genetic growth profiling, strain panel (AID 1159580);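 further: tested at 20 µM; growth read once vehicle control cultures reached saturation at 30 °C; 1 = growth at the plate median or of vehicle wells; lower values mean less growth of the strain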
Settings: growth OD

Measured: normalized growth

CC1Cc2ccccc2N1NC(=O)c1ccc(Cl)c(S(N)(=O)=O)c1 (centres undefined)
inactive: S. cerevisiae deletion strains, locus YJR043C, strain POL32, hits give low values 1.02 | S. cerevisiae deletion strains, locus YJR066W, strain TOR1, hits give low values 0.94 | S. cerevisiae deletion strains, locus YJR075W, strain HOC1, hits give low values 1.01 | S. cerevisiae deletion strains, locus YKL009W, strain mrt4, hits give low values 1.01 | S. cerevisiae deletion strains, locus YKL068W, hits give low values 0.994 | S. cerevisiae deletion strains, locus YKL085W, strain MDH1 (second series), hits give low values 0.988 | S. cerevisiae deletion strains, locus YKL085W, strain MDH1, hits give low values 0.988 | S. cerevisiae deletion strains, locus YKL160W, strain elf1, hits give low values 0.991 | S. cerevisiae deletion strains, locus YKR001C, strain vps1, hits give low values 1.01 | S. cerevisiae deletion strains, locus YKR026C, strain gcn3, hits give low values 0.997 | S. cerevisiae deletion strains, locus YKR091W, strain srl3, hits give low values 0.997 | S. cerevisiae deletion strains, locus YLL001W, strain dnm1, hits give low values 0.994 | S. cerevisiae deletion strains, locus YLL026W, hits give low values 0.999 | S. cerevisiae deletion strains, locus YLL041C, strain sdh2, hits give low values 0.998 | S. cerevisiae deletion strains, locus YLR027C, strain aat2, hits give low values 1 | S. cerevisiae deletion strains, locus YLR039C, strain RIC1, hits give low values 1.03 | S. cerevisiae deletion strains, locus YLR058C, strain SHM2, hits give low values 1.01 | S. cerevisiae deletion strains, locus YLR102C, strain apc9, hits give low values 0.989 | S. cerevisiae deletion strains, locus YLR113W, strain HOG1, hits give low values 1 | S. cerevisiae deletion strains, locus YLR221C, strain rsa3, hits give low values 0.989 | S. cerevisiae deletion strains, locus YLR258W, strain gsy2, hits give low values 1.01 | S. cerevisiae deletion strains, locus YLR262C, strain YPT6 (second series), hits give low values 0.996 | S. cerevisiae deletion strains, locus YLR262C, strain YPT6, hits give low values 1.04 | S. cerevisiae deletion strains, locus YLR268W, strain sec22, hits give low values 1.03 | S. cerevisiae deletion strains, locus YLR320W, strain mms22, hits give low values 1 | S. cerevisiae deletion strains, locus YLR330W, strain CHS5, hits give low values 1.01 | S. cerevisiae deletion strains, locus YLR342W, strain FKS1 (second series), hits give low values 1.01 | S. cerevisiae deletion strains, locus YLR342W, strain FKS1, hits give low values 0.999 | S. cerevisiae deletion strains, locus YLR357W, strain rsc2, hits give low values 1.03 | S. cerevisiae deletion strains, locus YLR370C, strain arc18, hits give low values 1.01 | S. cerevisiae deletion strains, locus YLR371W, strain rom2, hits give low values 0.99 | S. cerevisiae deletion strains, locus YLR384C, strain iki3, hits give low values 1.01 | S. cerevisiae deletion strains, locus YLR418C, strain cdc73, hits give low values 0.989 | S. cerevisiae deletion strains, locus YML016C, strain PPZ1, hits give low values 1.01 | S. cerevisiae deletion strains, locus YML032C, strain rad52, hits give low values 0.994 | S. cerevisiae deletion strains, locus YML120C, strain ndi1, hits give low values 0.987 | S. cerevisiae deletion strains, locus YML124C, strain tub3, hits give low values 0.999 | S. cerevisiae deletion strains, locus YMR058W, strain fet3, hits give low values 1.01 | S. cerevisiae deletion strains, locus YMR078C, strain ctf18, hits give low values 0.994 | S. cerevisiae deletion strains, locus YMR125W, strain sto1, hits give low values 1.01 | S. cerevisiae deletion strains, locus YMR129W, hits give low values 1.01 | S. cerevisiae deletion strains, locus YMR205C, strain PFK2, hits give low values 0.985 | S. cerevisiae deletion strains, locus YMR223W, strain ubp8, hits give low values 0.977 | S. cerevisiae deletion strains, locus YMR231W, strain pep5, hits give low values 1 | S. cerevisiae deletion strains, locus YMR263W, strain SAP30, hits give low values 1.02 | S. cerevisiae deletion strains, locus YMR307W, strain GAS1, hits give low values 1.04 | S. cerevisiae deletion strains, locus YNL067W, strain RPL9B, hits give low values 1.01 | S. cerevisiae deletion strains, locus YNL071W, strain lat1, hits give low values 1.01 | S. cerevisiae deletion strains, locus YNL183C, strain NPR1, hits give low values 0.958 | S. cerevisiae deletion strains, locus YNL209W, strain ssb2, hits give low values 1 | S. cerevisiae deletion strains, locus YNL233W, strain BNI4, hits give low values 1.01 | S. cerevisiae deletion strains, locus YNL248C, strain rpa49, hits give low values 0.989 | S. cerevisiae deletion strains, locus YNL250W, strain rad50, hits give low values 0.984 | S. cerevisiae deletion strains, locus YNL271C, strain bni1, hits give low values 0.995 | S. cerevisiae deletion strains, locus YNL298W, strain CLA4, hits give low values 0.995 | S. cerevisiae deletion strains, locus YNL307C, strain MCK1, hits give low values 0.996 | S. cerevisiae deletion strains, locus YNL322C, strain KRE1 (second series), hits give low values 0.997 | S. cerevisiae deletion strains, locus YNR049C, strain mso1, hits give low values 1 | S. cerevisiae deletion strains, locus YNR052C, strain pop2, hits give low values 0.991 | S. cerevisiae deletion strains, locus YOL006C, strain TOP1, hits give low values 1.01 | S. cerevisiae deletion strains, locus YOL012C, strain htz1 0.983 | S. cerevisiae deletion strains, locus YOL147C, strain pex11, hits give low values 1 | S. cerevisiae deletion strains, locus YOR001W, strain rrp6, hits give low values 0.975 | S. cerevisiae deletion strains, locus YOR061W, strain CKA2, hits give low values 1.02 | S. cerevisiae deletion strains, locus YOR069W, strain VPS5, hits give low values 1.01 | S. cerevisiae deletion strains, locus YOR070C, strain gyp1, hits give low values 1 | S. cerevisiae deletion strains, locus YOR080W, strain dia2, hits give low values 1 | S. cerevisiae deletion strains, locus YOR083W, strain WHI5, hits give low values 0.983 | S. cerevisiae deletion strains, locus YOR106W, strain vam3, hits give low values 0.981 | S. cerevisiae deletion strains, locus YOR136W, strain idh2, hits give low values 0.992 | S. cerevisiae deletion strains, locus YOR144C, strain elg1, hits give low values 0.998 | S. cerevisiae deletion strains, locus YOR184W, strain ser1, hits give low values 0.982 | S. cerevisiae deletion strains, locus YOR231W, strain MKK1, hits give low values 0.971 | S. cerevisiae deletion strains, locus YOR265W, strain rbl2, hits give low values 1.02 | S. cerevisiae deletion strains, locus YOR270C, strain vph1, hits give low values 0.997 | S. cerevisiae deletion strains, locus YOR290C, strain snf2, hits give low values 0.952 | S. cerevisiae deletion strains, locus YOR316C, strain cot1, hits give low values 0.994 | S. cerevisiae deletion strains, locus YPL051W, strain arl3, hits give low values 0.993 | S. cerevisiae deletion strains, locus YPL055C, strain LGE1, hits give low values 1 | S. cerevisiae deletion strains, locus YPL078C, strain atp4, hits give low values 0.984 | S. cerevisiae deletion strains, locus YPL106C, strain sse1, hits give low values 0.994 | S. cerevisiae deletion strains, locus YPL240C, strain hsp82, hits give low values 1.01 | S. cerevisiae deletion strains, locus YPL256C, strain CLN2, hits give low values 0.998 | S. cerevisiae deletion strains, locus YPR119W, strain clb2, hits give low values 0.991 | S. cerevisiae deletion strains, locus YPR141C, strain kar3, hits give low values 0.998 | S. cerevisiae deletion strains, locus YPR163C, strain tif3, hits give low values 1 | S. cerevisiae deletion strains, locus YPR167C, strain met16, hits give low values 0.997 | S. cerevisiae deletion strains, strain wtn01, hits give low values 1.02 | S. cerevisiae strains, strain wild type, hits give low values 1.01

From PubChem BioAssay AID1159580 (chemical genetic matrix, 2015)
